Assay results reported in PubChem BioAssay (NCI).
Values joined by “and” are separate entries in the source; they are usually repeats but may differ in a detail not shown here. Equal values may be shown once. This is part of a sample that, as a whole, favours compounds with a hit. Of some 83,000 tested, about 20% had one in any assay.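 Cell lines were cultured in 96-well plates, exposed to a single compound concentration, and assessed for percent growth 48 hours later.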 Active and inactive are the calls of the source. Rule for the calls: active = growth percent below 10; inactive = the rest.

Key:
Test in all cases: NCI-60 one-dose screen, 48 h (100 = growth as untreated, 0 = no growth, -100 = all killed)
Conditions in all cases: 10 µM unless noted
HCT-15 colon = system: HCT-15 colon
HT29 colon = system: HT29 colon
SNB-75 CNS = system: SNB-75 CNS
SNB-19 CNS = system: SNB-19 CNS
U251 CNS = system: U251 CNS
PC-3 prostate = system: PC-3 prostate
SK-MEL-5 melanoma = system: SK-MEL-5 melanoma
UACC-62 melanoma = system: UACC-62 melanoma
LOX IMVI melanoma = system: LOX IMVI melanoma
SK-MEL-28 melanoma = system: SK-MEL-28 melanoma

SMILES	growth (HCT-15 colon)	growth (HT29 colon)	growth (SNB-75 CNS)	growth (SNB-19 CNS)	growth (U251 CNS)	growth (PC-3 prostate)	growth (SK-MEL-5 melanoma)	growth (UACC-62 melanoma)	growth (LOX IMVI melanoma)	growth (SK-MEL-28 melanoma)
Nc1n[nH]c2cccc(C#Cc3cccc(NC(=O)c4ccc(N5CCOCC5)c(C(F)(F)F)c4)c3)c12	8.44% (active)	3.29% (active)	-25.6% (active)	26.1% (inactive)	16.6% (inactive)	1.76% (active)	23.4% (inactive)	-5.9% (active)	-96.9% (active)	8.55% (active)
O=C1c2cccc3cccc(c23)C(=O)N1N1C(=O)c2cccc3c(N4CCNCC4)ccc(c23)C1=O	50.6% (inactive)	87.3% (inactive)	92.2% (inactive)	88.5% (inactive)	86.3% (inactive)	85.1% (inactive)	92.8% (inactive)	95.7% (inactive)	86.5% (inactive)	109% (inactive)
N#Cc1ccccc1OCC(=O)Nc1nc2c(s1)COc1ccccc1-2	103% (inactive)	104% (inactive)	82.7% (inactive)	102% (inactive)	98.8% (inactive)	102% (inactive)	103% (inactive)	82.4% (inactive)	90.6% (inactive)	116% (inactive)
Cc1nc2sc(C(=O)Nc3cccc4ncccc34)c(N)c2cc1C(C)O (stereo not given)	64.1% (inactive)	52.8% (inactive)	76.6% (inactive)	67.8% (inactive)	83.4% (inactive)	72.9% (inactive)	56.8% (inactive)	42.9% (inactive)	73.8% (inactive)	67.3% (inactive)
Cc1nnc(NS(=O)(=O)c2ccc(N=Nc3ccc(N)nc3N)cc2)s1	99.7% (inactive) and 107% (inactive)	108% (inactive) and 104% (inactive)	92% (inactive) and 89.6% (inactive)	100% (inactive) and 112% (inactive)	105% (inactive) and 106% (inactive)	93.8% (inactive) and 98.2% (inactive)	117% (inactive)	97% (inactive) and 111% (inactive)	93.2% (inactive) and 101% (inactive)	111% (inactive) and 116% (inactive)
CN1C(=O)/C(=C/c2ccc(C(=O)Nc3ncc(Cc4ccccc4Cl)s3)cc2)SC1=S	42.1% (inactive)	69.5% (inactive)	69.4% (inactive)	83.3% (inactive)	89.4% (inactive)	77.6% (inactive)	62.4% (inactive)	18.1% (inactive)	45.1% (inactive)	74.8% (inactive)
Cc1ccc(/C=C(\C#N)c2cc3ccccc3[nH]2)cc1	27.1% (inactive)	13% (inactive)	54.1% (inactive)	55.4% (inactive)	38% (inactive)	71.1% (inactive)	52% (inactive)	22.7% (inactive)	43.4% (inactive)	72.1% (inactive)
O=C(CCCOc1ccc(Br)cc1)Nc1ncc(Cc2ccc(F)cc2)s1	38.6% (inactive)	49.1% (inactive)	55% (inactive)	76.5% (inactive)	80.4% (inactive)	72.9% (inactive)	68.8% (inactive)	50.2% (inactive)	64.6% (inactive)	76.8% (inactive)
COc1ccc(-c2ccccc2)cc1-c1c(Nc2cc(Cl)cc(Cl)c2O)c(=O)c1=O	10.2% (inactive)	44.6% (inactive)	-8.42% (active)	10.9% (inactive)	6.59% (active)	12.5% (inactive)	-40.7% (active)	10.6% (inactive)	7.28% (active)	20% (inactive)
Cc1ccc(/C=C/c2c(C(=O)/C=C/c3ccccc3)c(C)nc3ccccc23)cc1	-24.6% (active)	0.173% (active)	29% (inactive)	15.7% (inactive)	-5.93% (active)	31.3% (inactive)	32.3% (inactive)	29.2% (inactive)	-79.4% (active)	24.3% (inactive)
Nc1[nH]nc(Nc2ccccc2)c1-c1nc2ccccc2s1	11.1% (inactive)	58.5% (inactive)	44.2% (inactive)	34% (inactive)	22% (inactive)	14.9% (inactive)	57.6% (inactive)	27.2% (inactive)	-79.1% (active)	35.4% (inactive)
Cc1ccc(/C=C2\COc3ccc(O)c(O)c3C2=O)cc1	-16.5% (active)	12.9% (inactive)	13.5% (inactive)	24.8% (inactive)	-3.38% (active)	-10.4% (active)	1.84% (active)	-19.7% (active)	-83.3% (active)	35.6% (inactive)
c1ccc(-c2cc(-c3cc(-c4ccccc4)on3)no2)cc1	17.5% (inactive)	21.2% (inactive)	123% (inactive)	101% (inactive)	73.8% (inactive)	128% (inactive)	101% (inactive)	89.7% (inactive)	69.2% (inactive)	102% (inactive)
Cc1ccc(S(=O)(=O)OC[C@@]2(C)CC[C@]3(C)CC[C@]4(C)C(=C3C2)C=C[C@@H]2[C@@]3(C)CCCNC(C)(C)[C@@H]3CC[C@]24C)cc1	-74.5% (active)	-69.2% (active)	82.9% (inactive)	47.8% (inactive)	-95.9% (active)	43.5% (inactive)	76.5% (inactive)	61.1% (inactive)	-99.2% (active)	96.7% (inactive)
COc1ccc(C(=O)N/N=C/c2ccc(O)cc2O)cc1Nc1ccnc(C(F)(F)F)c1	40.1% (inactive)	37.4% (inactive)	26.4% (inactive)	34.2% (inactive)	28.3% (inactive)	64.5% (inactive)	24.2% (inactive)	1.67% (active)	8.4% (active)	42.9% (inactive)
Cc1nc2cccc(NCCCCC(=O)NO)c2c(=O)n1-c1ccccc1	71.6% (inactive)	52.1% (inactive)	45.1% (inactive)	65.5% (inactive)	70.2% (inactive)	63% (inactive)	34.9% (inactive)	31.8% (inactive)	75.8% (inactive)	58.3% (inactive)
Cc1nc2sc(C(=O)Nc3cccc4ccccc34)c(N)c2cc1C(=O)/C=C/c1ccccc1	-63.3% (active)	-47.9% (active)	8.27% (active)	-27.1% (active)	-67.3% (active)	-8.41% (active)	-17.8% (active)	7.54% (active)	-73.1% (active)	23.6% (inactive)

SMILES	growth (HCT-15 colon)	growth (HT29 colon)	growth (SNB-75 CNS)	growth (SNB-19 CNS)	growth (U251 CNS)	growth (PC-3 prostate)	growth (SK-MEL-5 melanoma)	growth (UACC-62 melanoma)	growth (LOX IMVI melanoma)	growth (SK-MEL-28 melanoma)
CCN(CC)CCOc1ccc(/C(=C(\Cl)c2ccccc2)c2ccccc2)cc1	-1.24% (active) and 0.736% (active)	-46.7% (active) and 7.7% (active)	27.2% (inactive) and 31.5% (inactive)	52.4% (inactive) and 86.6% (inactive)	23.1% (inactive) and 72.8% (inactive)	49.1% (inactive) and 91.3% (inactive)	-97.4% (active) and -99.3% (active)	-54.2% (active) and 9.63% (active)	-42.7% (active) and 85.4% (inactive)	-28% (active) and -41.1% (active)
CCNC(=S)n1nc(SC)c(C(=O)OCC)c1N	96.3% (inactive)	102% (inactive)	89.5% (inactive)	93.6% (inactive)	109% (inactive)	102% (inactive)	96.1% (inactive)	81.6% (inactive)	95.4% (inactive)	102% (inactive)
COc1cc(/C=N/NC(=O)CCN2c3ccccc3Sc3ccccc32)cc(OC)c1OC	96.4% (inactive)	90% (inactive)	91.6% (inactive)	90.4% (inactive)	97.8% (inactive)	61.4% (inactive)	76.5% (inactive)	62.6% (inactive)	79.5% (inactive)	97.5% (inactive)
Cc1ccc(S(=O)(=O)Nc2cc(Sc3ccccc3)c(O)c3ccccc23)cc1	91.9% (inactive)	120% (inactive)	98.4% (inactive)	105% (inactive)	16.1% (inactive)	34.6% (inactive)	41.8% (inactive)	42.9% (inactive)	2.72% (active)	84.8% (inactive)
CCN1C(=S)N(CC)C2C1NC(=S)N2/N=C/C=C/c1ccccc1 (stereo not given)	26.5% (inactive)	5.26% (active)	-21.6% (active)	31.4% (inactive)	27.7% (inactive)	36.5% (inactive)	25% (inactive)	24.5% (inactive)	37.6% (inactive)	53.6% (inactive)
COc1ccc(CCNC(=O)COc2cc3c(Nc4ccc(F)c(Cl)c4)ncnc3cc2OC)cc1OC	91.2% (inactive)	95.5% (inactive)	94.6% (inactive)	84.2% (inactive)	103% (inactive)	92.1% (inactive)	92.5% (inactive)	95.7% (inactive)	90.1% (inactive)	98.4% (inactive)
N#Cc1c(-c2cccc(F)c2)cc(-c2cccnc2)[nH]c1=O	104% (inactive)	104% (inactive)	97.1% (inactive)	99.9% (inactive)	101% (inactive)	101% (inactive)	104% (inactive)	97.5% (inactive)	98.8% (inactive)	104% (inactive)
COc1cc(Cl)cc(-c2nn(C(=O)NS(=O)(=O)c3ccc(Cl)cc3)cc2-c2ccncc2)c1	98.4% (inactive)	30.8% (inactive)	-8.56% (active)	97.2% (inactive)	70.6% (inactive)	88.9% (inactive)	95.2% (inactive)	73.3% (inactive)	45.5% (inactive)	95.8% (inactive)
Cc1n(Cc2ccc3ccccc3c2)c(Cl)c(Cl)[n+]1Cc1ccc2ccccc2c1	92.5% (inactive)	19.2% (inactive)	-1.79% (active)	23.3% (inactive)	19.8% (inactive)	12.2% (inactive)	-79.4% (active)	-40.3% (active)	27.8% (inactive)	26.6% (inactive)
Cc1ccccc1SSc1ccccc1C	17.9% (inactive)	23.6% (inactive)	123% (inactive)	84.2% (inactive)	87.6% (inactive)	66.7% (inactive)	89.6% (inactive)	78.8% (inactive)	72% (inactive)	121% (inactive)
CN1CCN(Cc2ccc(NC(=O)c3nc4ccc5[nH]ncc5c4c4c3CCCC4)cc2C(F)(F)F)CC1	-74.6% (active)	-83.2% (active)	-90% (active)	-88.8% (active)	-91% (active)	-83.5% (active)	-92.6% (active)	-87.5% (active)	-94.9% (active)	-85.8% (active)
COc1cc2c(cc1OCCCOC1=C=C=C(c3ccc4c(c3)c3cc(-c5ccc(OCCCOc6cc7c(cc6OC)C(=O)N6CCC[C@H]6C=N7)cc5)ccc3n4S(=O)(=O)c3ccc(C)cc3)C=C1)N=C[C@@H]1CCCN1C2=O	69.4% (inactive)	37.7% (inactive)	4.32% (active)	61.6% (inactive)	-29.8% (active)	42.7% (inactive)	39% (inactive)	-14.1% (active)	-14.5% (active)	64.8% (inactive)
O=C1C(Nc2ccc(Cl)cc2)=C(I)C(=O)c2ncccc21	-40.4% (active)	43.1% (inactive)	19.4% (inactive)	69.3% (inactive)	30.3% (inactive)	37.1% (inactive)	-39.8% (active)	-7.27% (active)	-68.6% (active)	39% (inactive)
CCN(CC)CC(=O)Nc1ccc2ncnc(Nc3ccc(Oc4cccc(F)c4)c(Cl)c3)c2c1	17.6% (inactive)	14.4% (inactive)	66.4% (inactive)	72.2% (inactive)	45.2% (inactive)	44.7% (inactive)	58.4% (inactive)	86.9% (inactive)	-42% (active)	81.3% (inactive)
CN1CCN(CCCN2c3ccccc3Sc3ccc(Cl)cc32)CC1	68.8% (inactive) and 80.8% (inactive)	25.2% (inactive) and 35.9% (inactive)	45.2% (inactive) and 57.4% (inactive)	89.7% (inactive) and 91.4% (inactive)	54.6% (inactive) and 68% (inactive)	56.2% (inactive) and 53.6% (inactive)	17.6% (inactive) and 62.1% (inactive)	33.1% (inactive)	54.4% (inactive) and 71.8% (inactive)	-18.1% (active) and 67.7% (inactive)
Nc1nc(Cl)nc2c1ncn2C1OC(CO)C(O)C1O (stereo not given)	60.8% (inactive) and 68.4% (inactive)	105% (inactive) and 87.7% (inactive)	105% (inactive) and 91.5% (inactive)	52% (inactive) and 53.5% (inactive)	74.6% (inactive) and 64.1% (inactive)	65.6% (inactive) and 67.5% (inactive)	67.6% (inactive) and 52.4% (inactive)	90.1% (inactive) and 80.5% (inactive)	88.7% (inactive) and 66.6% (inactive)	64.6% (inactive) and 75.2% (inactive)
O=C(Nc1ccccc1C(=O)N/N=C(\c1ccccc1)c1ccccn1)c1ccccc1	25.7% (inactive)	22.1% (inactive)	64% (inactive)	27.9% (inactive)	10.8% (inactive)	43.7% (inactive)	-20.9% (active)	-10.4% (active)	14.5% (inactive)	31.9% (inactive)
